Compound activity: PubChem BioAssay, several laboratories
PrP UTR inh – suppresses PrP 5' UTR mRNA reporter expression | cell-based PrP 5' UTR mRNA reporter, plate reader | inhibition, % (no concentration beside the values) | actives 0.35% (n = 340,000) | AID 488862; in the data active = inhibition above about 52%; also: 0 = median of the neutral control wells
PriA SSB inh – K. pneumoniae PriA-SSBct interaction inhibition; AlphaScreen SSBct-PriA binding, biotinylated peptide; inhibition, % at 33 µM; actives 0.6% (n = 430,000); AID 1272365; in the data active = inhibition mostly above about 37%, no sharp cut-off; inactive = mostly below about 20%;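 also: plate controls were negative control peptide for no effect and reference peptide for full effect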
PrPC TRFRET – inhibitors of human cell surface prion protein PrPC. actives 0.43% (n = 370,000). AID 720596. inhibition, % at 13.8 µM. TR-FRET read-out; in the data active = inhibition above about 24%; also: 0% = median of the test wells and 100% = reference compound wells
BJeLR lethal – kills HRASV12-expressing BJeLR cells | BJeLR (HRASV12) viability, CellTiter-Glo ATP luminescence, 48 h | inhibition, % (no concentration beside the values) | actives 0.17% (n = 300,000) | AID 1554; in the data active = inhibition above about 50%
3CLpro inhibitor – SARS-CoV 3CLpro protease inhibition. recombinant SARS-CoV 3CLpro, quenched FRET peptide cleavage. inhibition, % at 6 µM. actives 0.14% (n = 290,000); in the data active = inhibition above about 12%
* hit, by the source's call; . = not tested or not shown; ! = repeats disagree. In the library only some 1.2% were active in any assay of this set; here they are far more common.

SMILES	PrP UTR inh	PriA SSB inh	PrPC TRFRET	BJeLR lethal	3CLpro inhibitor
Cc1ccnc(Nc2ccc(NCCNC(=O)Nc3ccc(F)c(Cl)c3)nn2)c1	.	96*	.	.	.
COc1cc(/C=C(\C#N)C(=O)Nc2ccccc2Cl)cc(OC)c1OC	.	-14	.	.	.
CC(=O)Nc1ccc(C2=NNC(=Nc3cccc(S(=O)(=O)N(C)C)c3)SC2)cc1	3	53*	.	8	9
COc1cccc(NC2=Nc3cccc4cccc2c34)c1	-17	41*	4	-6	3
Cc1cc(C)nc(OC2CCC(NC(=O)c3ccco3)CC2)n1 (stereo not given)	.	-3	.	.	.
COc1ccc2sc(N(Cc3ccccc3)C(=O)c3ccc(S(=O)(=O)N(C)C)cc3)nc2c1	.	-10	.	.	.
CCc1ccc(/C=C/C(=O)Nc2ccc(F)cc2)o1	.	15	.	.	.
COc1ccc2oc(C(=O)Nc3nc(-c4ccccn4)cs3)c(C)c2c1	-5	42*	12	-4	.
N#Cc1ccccc1NC(=O)CSc1nccn1-c1ccc(C(=O)NCc2ccccc2F)cc1	.	35*	.	.	.
O=[N+]([O-])c1cc(C(F)(F)F)ccc1NC1CCN(Cc2ccccc2)CC1	-1	33	0	-4	-3
Cc1cc(NC(=O)CN2C(=O)CC(c3ccccc3)S(=O)(=O)c3ccccc32)no1 (stereo not given)	.	4	.	.	.
CCOc1ccc(-c2nc(C#N)c(N3CCCC3)o2)cc1	.	21	.	.	.
O=C(COC(=O)c1ccc(O)cc1O)Nc1nnc(-c2ccccc2)o1	-5	57*	2	1	.
Cc1cc(C)cc(C(=O)Nc2ccc(-c3ccc4nnc(-c5ccccn5)n4n3)cc2)c1	.	67*	.	.	.
CC(C)c1c(C(=O)NN=Cc2cccc(OCc3ccccc3)c2)nnn1-c1nonc1N	.	-3	.	.	.
CC(=O)Nc1ccc(S(=O)(=O)Nc2ccc(Cc3ccncc3)cc2)cc1	-28	-6	4	-2	-5
Fc1ccc(NC(=S)Nc2ccc3nccnc3c2)cc1	-33	45*	-4	0	-5
N#Cc1cnc(-c2ccccn2)nc1N	.	83*	.	.	.
O=c1cc(-c2ccccn2)nc(-c2ccccn2)[nH]1	.	152*	.	.	.
CCCC(=O)Nc1ccc(C(=O)N/N=C/c2ccc([N+](=O)[O-])o2)cc1	22	.	-24	122*	2
NNC(=O)CN1C(c2ccc(Cl)cc2)=Nc2ccc(Br)cc2C1c1ccccc1 (stereo not given)	-15	16	0	-19	8
CNc1nc(NN)nc(Nc2ccccc2)n1	-15	105*	-5	1	-2
O=C(CSc1ccc(-c2ccccn2)nn1)NCc1ccco1	.	71*	.	.	.
Cc1nn(Cc2c(Cl)cccc2Cl)c(C)c1NC(=O)CCCn1nc(C)c([N+](=O)[O-])c1C	-8	-1	-11	-10	-1
CC(C(=O)Nc1ccccc1Br)c1ccc([N+](=O)[O-])cc1 (stereo not given)	3	3	-10	1	-1
SMILES	PrP UTR inh	PriA SSB inh	PrPC TRFRET	BJeLR lethal	3CLpro inhibitor
COc1cc(C=NNC(N)=S)ccc1OCC(=O)Nc1ccc(C)c(C)c1	.	-8	.	.	.
Cc1cccc(C=NNC(=O)c2ccc(NC(=O)c3ccc(Cl)cc3)cc2)n1	.	-3	.	.	.
CCN(CC)C(=S)SC1=C(Cl)CS(=O)(=O)C1	.	98*	.	.	.
c1ccc(-c2ccccn2)nc1	-5	7	6	-11	0
CCc1ccc(OCc2ccc(C(=O)NCc3ccccn3)o2)cc1	-10	-7	11	-4	0
O=C(c1ccccc1F)N1CCN(c2ccc(-c3ccccn3)nn2)CC1	.	108*	.	.	.
O=C(CCc1ccccc1)NC(=S)Nc1ccccc1[N+](=O)[O-]	-17	39*	-3	-5	4
COc1coc(C(=O)NCCc2ccc(F)cc2)cc1=O	.	3	.	.	.
CCN(CC)C(=O)c1cc(Cl)ccn1	4	-4	1	-3	-4
CCCCCCCCCCCCCCCCSCc1ccc(O)c2ncccc12	.	59*	.	.	.
COc1ccc(C(=O)N2C(=S)C(c3ccccc3)=NC23CCC(C)CC3)cc1OC (stereo not given)	.	37*	.	.	.
O=C(NCCN1Cc2cc(Cl)ccc2OCC1=O)c1ccno1	.	2	.	.	.
COc1ccccc1C(=O)NCCOc1ccc2nnc(-c3cccc(F)c3)n2n1	.	-1	.	.	.
CCN(CC)CCN(C(=O)c1ccc(C(=O)c2ccccc2)cc1)c1nc2c(OC)cccc2s1	-30	37*!	-3	-13	-1
NC(=O)c1ccccc1OCC#CCNC(=O)C1(c2cccs2)CCCC1	.	-5	.	.	.
O=C(CSc1nc2[nH]ncc2c(=O)n1-c1ccc(Cl)cc1)Nc1ccc(Br)cc1F	.	-20	.	.	.
COc1cccc(-c2c(C(=O)NN=Cc3ccc(C)s3)nnn2-c2nonc2N)c1	.	-4	.	.	.
O=S(=O)(Nc1ccc(-c2ccc3nncn3n2)cc1)c1ccccc1F	-23	-20	-12	7	.
CN(C)CCCN(C(=O)c1cc2ccccc2oc1=O)c1nc2ccc(F)cc2s1	-25	-2	-9	16	3
CC(=NNc1ccc(S(=O)(=O)N2CCOCC2)cc1[N+](=O)[O-])C(C)C	.	46*	.	.	.
Fc1ccc(N2CCN(C3=Nc4cccc5cccc3c45)CC2)cc1	-33	44*	-6	-1	-2
COc1ccc(OCc2nc(C#N)c(NCCCn3ccnc3)o2)cc1	-22	-7	2	4	1
O=C(Nc1cccc(-c2ccc3nnc(-c4cccnc4)n3n2)c1)c1ccc2ccccc2n1	.	4	.	.	.
COc1cc(C(C)=O)ccc1OCC(=O)NCCOc1ccc2c(c1)OCO2	.	-1	.	.	.
CCCCCOc1ccc(NC(=O)CSc2cccc3cccnc23)cc1	-12	79*	5	-4	3
SMILES	PrP UTR inh	PriA SSB inh	PrPC TRFRET	BJeLR lethal	3CLpro inhibitor
Cc1ccc(Nc2ccc(S(=O)(=O)N3CCOCC3)cc2[N+](=O)[O-])c(C)c1	-9	51*	-6	6	7
O=C(Cc1csc(NC(=O)c2ccccc2)n1)NC1CCCC1	.	-9	.	.	.
COC(=O)Cc1cc(=O)n(-c2nc3ccccc3[nH]2)[nH]1	-2	75*	2	6	0
C=C1C(O)[C@@H]2O[C@]3(CC[C@H](/C=C/C(C)[C@@H]4CC(C)=CC5(O[C@H](CC(C)(O)C(=O)O)CCC5O)O4)O3)CC[C@H]2O[C@@H]1C(O)CC(C)[C@H]1OC2(CCCCO2)CCC1C (stereo not given in full)	.	-16	.	.	.
CCN(CC)Cc1c(O)ccc2c1O/C(=C\C=C\c1ccccc1)C2=O	-27	-18	-23	93*	4
Nc1nc(N)c2c(ccc3nccc32)[nH]1	5	-16	5	66*	-5
O=C(CSc1n[nH]c(-c2ccccn2)n1)NC1CC2CCC1C2 (stereo not given)	.	99*	.	.	.
N#Cc1c(NC(=O)/C=C/c2ccco2)sc2c1CCCC2	2	-13	4	56*	3
Nc1nc(-c2ccccn2)nc2ccc(Cl)cc12	.	116*	.	.	.
CCN(CC)S(=O)(=O)c1cccc(-c2n[nH]c(=S)n2N=Cc2ccc(OC(F)F)cc2)c1	.	19	.	.	.
